IMPase inh: qHTS Assay for Identifying the Cell-Membrane Permeable IMPase Inhibitors | Inositol monophosphatase 1 (Rattus norvegicus), P97697 | CHO-M1 cells, IP1 accumulation, HTRF TR-FRET ratio | inhibition (IP1 accumulation), % at 46.1 µM | 120,000 tested, under 10 active | AID 901, 2007; active = well fitted curve in the direction sought with a large enough effect in the signal ratio, not every such curve was filed as active; inconclusive = small, poorly fitted or top-dose-only effect, or a change in a side signal; inactive = no such curve, though single readings can be large or run the other way; the % refers to the signal ratio;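 note: cells stimulated with carbachol in lithium chloride buffer; higher means more IMPase inhibition seen as more IP1 and lower FRET ratio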
Target sequence (P97697 whole entry, looked up): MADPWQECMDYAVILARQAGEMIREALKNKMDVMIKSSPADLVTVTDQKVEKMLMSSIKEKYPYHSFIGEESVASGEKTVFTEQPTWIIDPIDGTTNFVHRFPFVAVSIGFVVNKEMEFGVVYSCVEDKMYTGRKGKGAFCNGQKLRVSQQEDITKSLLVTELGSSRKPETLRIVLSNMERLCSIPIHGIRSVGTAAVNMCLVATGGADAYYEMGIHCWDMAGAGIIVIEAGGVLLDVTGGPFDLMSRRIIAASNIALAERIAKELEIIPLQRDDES
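Cellular IMPase inhibition is scored as a rise in cytosolic IP1, detected by competitive TR-FRET between d2-labelled IP1 and a europium anti-IP1 antibody. M1-expressing CHO cells were stimulated with carbachol for 30 min at 37C, with lithium (50 mM LiCl) present in the buffer.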
HPGD inh: qHTS Assay for Inhibitors of HPGD (15-Hydroxyprostaglandin Dehydrogenase); purified HPGD, NADH fluorescence kinetic, PGE2 substrate; AID 894, 2007; Potency, µM, most hits filed as inhibitors; hit rate 4.3% among 150,000
Target sequence (P15428 whole entry, looked up): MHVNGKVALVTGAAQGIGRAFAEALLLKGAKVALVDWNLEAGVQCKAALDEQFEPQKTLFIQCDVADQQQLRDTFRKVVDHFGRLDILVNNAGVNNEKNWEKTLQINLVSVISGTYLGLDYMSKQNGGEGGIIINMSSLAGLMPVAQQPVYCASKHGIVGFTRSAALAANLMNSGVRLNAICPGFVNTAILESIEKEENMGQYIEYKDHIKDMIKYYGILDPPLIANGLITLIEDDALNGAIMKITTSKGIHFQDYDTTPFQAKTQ
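NADH formation kinetics: reaction with 30 uM PGE2 and 1 mM NAD+ (final), 20 nM enzyme, Tris-HCl pH 8 with Tween 20, after 15 min compound preincubation at room temperature. Fluorescence change, last versus first of five reads.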
ALDH1A1 inh: qHTS Assay for Inhibitors of Aldehyde Dehydrogenase 1 (ALDH1A1). Aldehyde dehydrogenase 1A1 (Homo sapiens), P00352. Purified ALDH1A1, NADH fluorescence, propionaldehyde substrate. Potency, µM (top dose mostly 75.3 µM), hits mostly inhibitors. hit rate 7.3% among 220,000
Numbers stand for hits; . = inactive; ? = inconclusive; / = no result shown; ! = not active in a repeat; [ ] = another dose, or the depositor's remark. This is a sample that favours compounds with a hit; in the whole collection about 9% have one here. Unless noted, calls come from the whole dose curve; as a rule, active = well fitted inhibition curve with a large enough effect (not every such curve was filed as active); inconclusive = small, poorly fitted or top-dose-only effect, or another doubt; inactive = no such curve, though single readings can be large or run the other way.

SMILES	IMPase inh	HPGD inh	ALDH1A1 inh
COc1ccc(Oc2nc3c(c(=O)n(Cc4ccccc4Cl)c(=O)n3C)n2C)cc1	.	/	/
CC(=O)[C@@H]1[C@@H]2C(=O)N(Cc3ccccc3)C(=O)[C@@H]2C2c3ccccc3C=CN21 (stereo not given in full)	.	?	20µM
COc1cc([N+](=O)[O-])cc2sc(NC(=O)C3CC3)nc12	/	/	.
CCc1ccc(C(=O)CN2CCSC2=N)cc1	/	.	.
CCOC(=O)C1=C(C)NC(SCC(=O)O)=C(C#N)C1c1ccco1 (stereo not given)	.	?	?
CC(C)[C@@H](CC(=O)N[C@@H]1CCCC[C@H]1C(=O)N[C@H](CC(=O)N[C@@H](CCC(=O)O)CC(=O)O)Cc1ccccc1)NC(=O)C[C@H](Cc1c[nH]c2ccccc12)NC(=O)[C@@H]1CNCC[C@H]1N	/	.	.
CCOC(=O)c1ccc(-n2c(CN(CC)CC)nc3ccc([N+](=O)[O-])cc3c2=O)cc1	/	/	28.2µM
Cc1ccc(C(=O)CSC2=C(C#N)C(c3ccco3)C3=C(CCCC3=O)N2)cc1 (stereo not given)	.	.	?
COC(=O)/C(=C1/Oc2ccc(C(C)(C)C)cc2S1)C(F)(F)F	/	.	.
CCCN(CC(=O)Nc1ccc(F)c(F)c1F)CC(=O)Nc1c(Cl)cccc1Cl	.	/	.
COc1ccc(C)cc1N(C(=O)c1ccccc1F)c1nc2ccccc2s1	/	.	.
COc1ccc(-c2cc(C(=O)c3c(N)n(C)c(=O)n(C)c3=O)c3ccccc3n2)cc1OC	/	/	.
O=C1c2ccccc2C(=O)N1CCSc1n[nH]c(=S)s1	.	?	2.24µM
CC1=NCCN1S(=O)(=O)c1c(C(C)C)cc(C(C)C)cc1C(C)C	/	/	2.24µM
COc1cc(CC(=O)OCC(=O)Nc2ccc([N+](=O)[O-])cc2)cc(OC)c1OC	/	/	.
O=c1cc(O)n(-c2ccccc2F)c(=S)[nH]1	.	.	.
CCOC(=O)c1sc(/N=C/N(C)C)c(C(=O)OCC)c1C	.	.	.
O=C(c1cnn(C(=O)COc2ccccc2F)c1)c1cc(F)ccc1O	/	/	0.398µM
COc1c2occc2c(OC)c2c(=O)cc(C)oc12	.	28µM!	.
CC(C)Cn1c2c(c(O)c(C(=O)Nc3ccc(F)cc3)c1=O)CCCC2	.	/	?
CCOc1ccccc1-n1nnnc1SCC(=O)Nc1cc2oc3ccccc3c2cc1OC	.	.	.
O=C1Cc2cccc3cccc1c23	.	?	?
Cc1ccc(NC(=O)COC(=O)C2CC3C=CC2C3)cc1S(=O)(=O)N1CCCCC1 (stereo not given)	.	.	?
CC(=O)N1C2(C=CC1(C)C(=O)NCCN1CCOCC1)CCCCC2 (stereo not given)	/	.	.
CCOC(=O)c1cc(-c2ccc(OC(F)F)cc2)nc2c1c(=O)[nH]c(=O)n2C	/	?	.
SMILES	IMPase inh	HPGD inh	ALDH1A1 inh
CN(CCc1ccc(Cl)c(Cl)c1)CCN1CCCC1	.	.	.
O=C(/C=C/c1ccccc1)NCCc1ccc2c(c1)OCCO2	.	.	.
O=c1cc(CO)oc(C(Nc2ccccn2)c2cccc(F)c2)c1O (stereo not given)	.	.	32µM
CO[C@]12C[C@@H](COC(=O)c3cncc(Br)c3)CN(C)[C@@H]1Cc1cn(C)c3cccc2c13	/	.	.
COc1ccc(NC(=O)C(c2ccccc2)N2CCN(c3ccccn3)CC2)cc1Cl (stereo not given)	/	/	8.9µM
O=C(Cn1cccc1C(=O)c1ccccc1)NCCC1=CCCCC1	/	/	.
O=C1/C(=C\c2ccco2)SC(=S)N1c1ccc(O)cc1	/	.	?
CCOc1ccc(S(=O)(=O)NCCC(=O)OCN2C(=O)c3ccccc3C2=O)cc1	.	.	?
C=CC(C1=CC(=O)C(OC)=C(OC)C1=O)c1ccccc1 (stereo not given)	/	20µM	.
c1ccc(CNc2ccnc(-c3ccoc3)n2)cc1	/	.	.
O=c1cc(N2CCCC2)c2ccccc2o1	/	/	.
CCc1ccc(OC2=NS(=O)(=O)c3ccccc32)cc1	/	/	.
Cc1ccc(CNC(=O)CCC2CCCN(Cc3cccc4ncccc34)C2)o1 (stereo not given)	/	/	.
CCO[P@]1(=O)OC[C@@H]2O[C@H](n3cnc4c(N)ncnc43)[C@H](O)[C@@H]2O1	/	.	.[13.5 µM]
CN1CCN(C(=O)c2cc3nc(-c4ccccc4)cc(C(F)(F)F)n3n2)CC1	.	10µM	.
COc1ccccc1CNC(=O)CC(C)C	.	25.1µM	.
COc1ccc(-c2coc3cc(O)ccc3c2=O)c(O)c1O	/	7.08µM	8.91µM
O=C(N/N=C/c1ccc[nH]1)c1cc(-c2cccs2)nc2ccccc12	/	/	16µM
S=c1nc[nH]c2c1cnn2-c1ccccc1	/	/	3.16µM
Cn1c(=O)c(C(=O)COC(=O)c2cc(C(F)(F)F)nc3c(C(F)(F)F)cccc23)c(N)n(CC2CC2)c1=O	/	.	.
CCC(CC)NC(=O)COC(=O)c1ccc(NS(=O)(=O)c2ccc3c(c2)OCCO3)cc1	.	25µM	?
O=C(c1cnc2nc3ccccc3n2c1)c1cc(F)ccc1O	/	/	4.47µM
CC(C)C(=O)Nc1cccc(C(=O)Nc2ccccc2C(=O)O)c1	.	.	.
COc1ccc(NC(=O)c2ccco2)cc1NC(=O)c1ccc(OC(C)C)cc1	.	/	/
O=C1c2ccccc2N[C@H](c2cc(Cl)cc(Cl)c2O)N1CCc1ccccn1	/	.	.[13.5 µM]
SMILES	IMPase inh	HPGD inh	ALDH1A1 inh
CC1CCC(C(=O)NC(C(=O)OCC(=O)c2ccccc2)C(C)C)CC1 (stereo not given)	.	/	/
NC(Cc1c[nH]c2ccccc12)C(=O)NCc1ccco1 (stereo not given)	/	/	.
CSC1=C(C#N)C(c2cccc(Br)c2)CC(=O)N1 (stereo not given)	.	.	.
Cc1ccc(S(=O)(=O)Nc2cc(NC(=O)CN3CCOCC3)ccc2Cl)cc1	.	.	18µM
O=C(COc1ccccc1)Nc1cccc(-c2nnc(-c3ccccc3)o2)c1	.	4.5µM	.
CCN(CC)S(=O)(=O)c1ccc2c(c1)nc(CCC(=O)O)n2CC	/	/	.
Cc1ccc(/C=C/C2=NN(Cc3ccccc3)C(=O)CC2)cc1	.	?	?
O=C(Nc1nnc(COc2ccc(Cl)cc2)s1)C1CCCO1 (stereo not given)	.	18µM	10µM
COc1ccc(CNC(=O)C2CC(=O)N(c3ccc(OCC(=O)N4C(C)CCCC4C)cc3)C2)cc1 (stereo not given)	.	.	.
COc1ccc(CCNc2nc3c(c(=O)n(C)c(=O)n3C)n2Cc2ccccc2Cl)cc1OC	.	/	/
CN(N)C(=S)Nc1ccc(Cl)cc1	/	/	.
CCn1c(SCC(=O)NCc2ccccc2)nc2nc3c(cc2c1=O)CCCC3	/	/	.
NNC(=O)c1csc(-c2cccc(C(F)(F)F)c2)n1	/	/	4.47µM
CNC(=O)CSc1nnc(-c2ccccn2)n1Cc1ccco1	/	/	.
CCOc1ccc(C2C(C(=O)c3ccco3)=C(O)C(=O)N2Cc2cccnc2)cc1OC (stereo not given)	.	.	25µM
CCOC(=O)N/N=C1/C[C@@H](O)[C@@H](O)[C@@H]2[C@@H]3C(=O)N(c4cccc(Oc5ccccc5)c4)C(=O)[C@H]3CC[C@@H]12	/	/	.[13.5 µM]
CCOC(=O)N1CCC2(CC1)C(C#N)=C(N)Oc1n[nH]c(CSc3ccc(C)cc3)c12	.	.	.
COc1c(C)cccc1C(=O)Nc1ccc(N2CCOCC2)c(Cl)c1	.	.	.
Oc1c(Cl)cc(Cl)cc1/C=N/c1nccs1	.	.	14µM

Screens as filed in PubChem.
